# Reference: PubChem BioAssay AID1159580 (chemical genetic matrix, 2015)
# The whole screen tested about 5,500 compounds, of which about 2,000 (36%) were called active. About 18% were inconclusive and are not listed. The list shows a part of the results. Unmarked numbers belong to inactive results. Rule as the data show it: active = normalized growth mostly below about 0.91 (no sharp cut-off); inconclusive = no clear call, values can overlap the other calls; inactive = mostly above about 0.92.
# Assay: chemical genetic growth profiling, strain panel (AID 1159580);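 also: tested at 20 µM; growth read once vehicle control cultures reached saturation at 30 °C; 1 = growth at the plate median or of vehicle wells; lower values mean less growth of the strain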
# Details: growth OD
# [1] = S. cerevisiae deletion strains, locus YAL013W, strain DEP1, active compounds read low
# [2] = S. cerevisiae deletion strains, locus YBR229C, strain ROT2, active compounds read low
# [3] = S. cerevisiae deletion strains, locus YDL101C, strain DUN1, active compounds read low
# [4] = S. cerevisiae deletion strains, locus YDR150W, strain NUM1, active compounds read low
# [5] = S. cerevisiae deletion strains, locus YEL061C, strain CIN8, active compounds read low
# [6] = S. cerevisiae deletion strains, locus YGR078C, strain PAC10, active compounds read low
# [7] = S. cerevisiae deletion strains, locus YHR030C, strain SLT2, active compounds read low
# [8] = S. cerevisiae deletion strains, locus YHR087W, strain rtc3, active compounds read low
# [9] = S. cerevisiae deletion strains, locus YJL187C, strain SWE1, active compounds read low
# [10] = S. cerevisiae deletion strains, locus YJR043C, strain POL32, active compounds read low
# [11] = S. cerevisiae deletion strains, locus YJR075W, strain HOC1, active compounds read low
# [12] = S. cerevisiae deletion strains, locus YLR039C, strain RIC1, active compounds read low
# [13] = S. cerevisiae deletion strains, locus YLR058C, strain SHM2 (second series), active compounds read low
# [14] = S. cerevisiae deletion strains, locus YLR085C, strain ARP6, active compounds read low
# [15] = S. cerevisiae deletion strains, locus YLR262C, strain YPT6, active compounds read low
# [16] = S. cerevisiae deletion strains, locus YML094W, strain GIM5, active compounds read low
# [17] = S. cerevisiae deletion strains, locus YMR219W, strain ESC1, active compounds read low
# [18] = S. cerevisiae deletion strains, locus YMR263W, strain SAP30, active compounds read low
# [19] = S. cerevisiae deletion strains, locus YNL153C, strain GIM3, active compounds read low
# [20] = S. cerevisiae deletion strains, locus YNL298W, strain CLA4 (second series), active compounds read low
# [21] = S. cerevisiae deletion strains, locus YNL322C, strain KRE1, active compounds read low
# [22] = S. cerevisiae deletion strains, locus YNR030W, strain Alg12, active compounds read low
# [23] = S. cerevisiae deletion strains, locus YPL055C, strain LGE1, active compounds read low
# [24] = S. cerevisiae deletion strains, locus YPL241C, strain CIN2, active compounds read low
# [25] = S. cerevisiae deletion strains, locus YPR135W, strain CTF4, active compounds read low
# [26] = S. cerevisiae strains, strain wild type, active compounds read low
# [27] = S. cerevisiae deletion strains, locus YMR307W, strain GAS1, active compounds read low
smiles,measurement,setting,value
COc1cccc(NC(N)=S)c1,normalized growth,[1],1.02
same,normalized growth,[2],1.01
same,normalized growth,[3],1.02
same,normalized growth,[4],0.992
same,normalized growth,[5],1.01
same,normalized growth,[6],1.01
same,normalized growth,"S. cerevisiae deletion strains, locus YGR229C, strain SMI1, active compounds read low",0.993
same,normalized growth,[7],1.08
same,normalized growth,[8],0.997
same,normalized growth,[9],1.01
same,normalized growth,[10],1.01
same,normalized growth,[11],0.991
same,normalized growth,"S. cerevisiae deletion strains, locus YKL190W, strain CNB1, active compounds read low",0.985
same,normalized growth,[12],1.03
same,normalized growth,[13],1.03
same,normalized growth,[14],1.02
same,normalized growth,[15],1.05
same,normalized growth,[16],1
same,normalized growth,[17],1.01
same,normalized growth,[18],1.01
same,normalized growth,[19],0.998
same,normalized growth,[20],1.03
same,normalized growth,[21],0.995
same,normalized growth,[22],1.01
same,normalized growth,"S. cerevisiae deletion strains, locus YOL006C, strain TOP1, active compounds read low",1.05
same,normalized growth,[23],0.984
same,normalized growth,[24],0.964
same,normalized growth,[25],1.12
same,normalized growth,[26],0.993
c1cc(CN2CCCCC2)cc(OCCCNc2nc3ccccc3s2)c1,normalized growth,[1],1
same,normalized growth,"S. cerevisiae deletion strains, locus YAL040C, strain CLN3, active compounds read low",0.908
same,normalized growth,"S. cerevisiae deletion strains, locus YCL061C, strain MRC1 (second series), active compounds read low",1.01
same,normalized growth,[4],1.02
same,normalized growth,"S. cerevisiae deletion strains, locus YDR363W, strain ESC2, active compounds read low",0.997
same,normalized growth,"S. cerevisiae deletion strains, locus YER002W, strain NOP16, active compounds read low",0.936
same,normalized growth,[18],1.01
same,normalized growth,[27],1.01
same,normalized growth,"S. cerevisiae deletion strains, locus YNL197C, strain WHI3, active compounds read low",1.04
same,normalized growth,"S. cerevisiae deletion strains, locus YNL224C, strain SQS1, active compounds read low",1.06
same,normalized growth,[21],0.992
same,normalized growth,"S. cerevisiae deletion strains, locus YOR083W, strain WHI5 (second series), active compounds read low",1.03
COc1cccc(Nc2nc3ccccc3s2)c1,normalized growth,[1],0.728 (active)
same,normalized growth,[2],0.709 (active)
same,normalized growth,[3],0.724 (active)
same,normalized growth,[4],0.877
same,normalized growth,[5],0.533 (active)
same,normalized growth,[6],0.827 (active)
same,normalized growth,[7],0.112 (active)
same,normalized growth,[8],0.688 (active)
same,normalized growth,[9],0.682 (active)
same,normalized growth,[10],0.856 (active)
same,normalized growth,[11],0.711 (active)
same,normalized growth,[12],0.163 (active)
same,normalized growth,[13],0.914 (active)
same,normalized growth,[14],0.138 (active)
same,normalized growth,[15],0.187 (active)
same,normalized growth,[16],0.66 (active)
same,normalized growth,[17],0.804 (active)
same,normalized growth,[18],0.795 (active)
same,normalized growth,[27],0.208 (active)
same,normalized growth,[19],0.799 (active)
same,normalized growth,[20],0.421 (active)
same,normalized growth,[21],0.943 (active)
same,normalized growth,[22],0.575 (active)
same,normalized growth,[23],0.548 (active)
same,normalized growth,[24],0.485 (active)
same,normalized growth,[25],0.264 (active)
same,normalized growth,[26],0.598 (active)
